# PG9 Ab binder – PG9 antibody binding by small molecule; TR-FRET gp120-PG9 antibody binding; inhibition, % at 6.7 µM; 360,000 tested, 0.43% active; AID 624416; in the data active means inhibition above about 8.5%
# LEDGF integ inh – blocks HIV-1 LEDGF/p75-dependent DNA integration. AID 743269. inhibition, % at 3.7 µM. 370,000 tested, 0.64% active. TR-FRET IN-LEDGF/p75 DNA integration, Eu/Cy5;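 active means inhibition above the screen-wide mean plus 3 SD, cut at about 13% in these data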;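 further: signal is the Cy5 over europium emission ratio at 671 and 618 nm; 0% = plate median of compound wells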
# MBD2 inh – MBD2-methylated oligo binding inhibition; 370,000 tested, 0.31% active; TR-FRET, MBD2 binding to methylated oligonucleotide; inhibition, % at 4.4 µM; Q9UBB5; in the data active means inhibition above about 13%
# UHRF1 binding – human UHRF1 methylated DNA binding inhibitors | Q96T88 | UHRF1 binding to methylated oligo, TR-FRET | inhibition, % at 4.4 µM | 370,000 tested, 0.75% active; in the data active means inhibition above about 21%;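 further: UHRF1 SRA domain binding a hemimethylated CpG hairpin DNA probe; 0% = median of test compound wells and 100% = reference inhibitor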
# Target sequence (Q96T88 whole entry, looked up, the tested form may be a part): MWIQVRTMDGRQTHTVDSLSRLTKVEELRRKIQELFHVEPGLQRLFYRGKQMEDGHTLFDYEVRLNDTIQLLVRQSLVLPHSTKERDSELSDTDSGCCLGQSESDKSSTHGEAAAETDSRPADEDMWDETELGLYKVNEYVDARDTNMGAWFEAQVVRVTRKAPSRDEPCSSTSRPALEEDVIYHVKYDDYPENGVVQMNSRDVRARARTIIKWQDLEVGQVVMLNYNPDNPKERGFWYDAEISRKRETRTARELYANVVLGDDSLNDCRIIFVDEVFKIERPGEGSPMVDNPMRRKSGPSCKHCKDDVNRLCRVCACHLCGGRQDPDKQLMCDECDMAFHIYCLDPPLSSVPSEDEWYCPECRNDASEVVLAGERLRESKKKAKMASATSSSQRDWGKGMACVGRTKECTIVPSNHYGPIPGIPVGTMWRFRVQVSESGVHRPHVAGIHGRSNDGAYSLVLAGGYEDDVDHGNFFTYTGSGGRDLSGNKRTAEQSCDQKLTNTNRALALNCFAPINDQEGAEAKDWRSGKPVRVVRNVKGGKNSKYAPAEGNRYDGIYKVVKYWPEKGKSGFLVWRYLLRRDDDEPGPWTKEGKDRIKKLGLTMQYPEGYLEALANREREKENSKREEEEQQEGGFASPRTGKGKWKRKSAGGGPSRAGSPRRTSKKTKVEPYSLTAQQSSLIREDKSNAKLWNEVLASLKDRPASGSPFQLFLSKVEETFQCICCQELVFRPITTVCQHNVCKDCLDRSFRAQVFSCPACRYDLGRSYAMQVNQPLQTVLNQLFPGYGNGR
# DNMT1 block – DNMT1 (human) enzyme inhibition; P26358; DNMT1 molecular beacon, Hinp1I cleavage, fluorescence; 360,000 tested, 0.83% active; inhibition (reported as % activation of signal), % at 10 µM; in the data active means inhibition above about 50%
# rCAG RNA binder – binds r(CAG) RNA repeats; 370,000 tested, 1.3% active; inhibition, % at 3 µM; r(CAG) RNA repeat, TO-PRO-1 dye displacement fluorescence;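 active means inhibition above the plate cutoff, the mean of all test compounds on that plate plus 3 SD, cut at about 35% in these data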;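 further: 0% = DMSO alone and 100% = 100 µM mitoxantrone as full dye displacement; higher means more dye released from RNA so lower well fluorescence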
# Active calls of the source: *; . = no result given. A selection: hits, their analogues and other compounds. The true share with any hit is near 3.5%.
SMILES,PG9 Ab binder,LEDGF integ inh,MBD2 inh,UHRF1 binding,DNMT1 block,rCAG RNA binder
O=C1NC(=O)N(c2ccc(Cl)cc2)C(=O)/C1=C\c1ccc(Sc2nc3ccccc3[nH]2)o1,2,8,1,1,34,49*
CCN(CC)c1ccc(CNCCc2ccccc2F)cc1,-1,0,-3,0,-1,7
CN1CCCC2c3ccccc3CCC21 (stereo unspecified),1,-1,-3,22*,2,4
CCCCN1CCN(C(=O)COc2cc(=O)n(C)c3ccccc23)CC1,.,2,4,0,.,1
COP(=O)(OC)C(C)NC(=O)OCc1ccccc1 (stereo unspecified),.,-2,-1,4,.,.
C[N+]1=C(N)NC2=C3CCCCC3ONC2C1 (stereo unspecified),.,7,6,2,.,.
C=C(C=O)CC1CC(O)[C@]2(C)OC3CC4OC5C[C@]6(C)O[C@]7(C)CCC8OC9C[C@]%10(C)OC%11C(C)=CC(=O)OC%11CC%10OC9C[C@@H](C)C8OC7CC6O[C@]5(C)C/C=C\C4OC3CC2O1 (stereo partly specified),.,1,2,-3,.,.
CCN(CC)S(=O)(=O)c1cc(NC(=O)C(C)N2CC=C(c3ccccc3)CC2)ccc1C (stereo unspecified),-2,-6,-2,3,-9,3
CN(C(=O)Oc1ccc(Cl)c2cccnc12)c1ccccc1,1,2,7,21*,-3,-8
CCCC(=O)N1c2ccc(Cl)cc2C(c2ccccc2)=NCC1C(=O)NC(C)(C)C (stereo unspecified),.,5,1,1,.,0
Cc1ccc(OCCOc2cccc(C=C3C(=O)NC(=O)NC3=O)c2)c(C)c1,1,-3,-1,-4,52*,-2
CC(C)CNC(=O)c1c(N)n(Cc2ccco2)c2nc3ccccc3nc12,0,6,-5,0,-25,28
Brc1ccc2c(c1)-n1nncc1CNC2,0,5,1,35*,.,2
O=C1NC(=S)N(c2ccc(F)cc2)C(=O)/C1=C\c1ccoc1,.,.,.,.,85*,.
Cc1cccc(C(C)c2cnc[nH]2)c1C (stereo unspecified),.,-6,2,2,.,2
O=C1NC(=O)C(=Cc2cccc(OCCOc3ccccc3)c2)C(=O)N1,2,3,-7,-5,-4,2
CCOC(=O)[C@]12Cc3cc(Cl)ccc3[C@H]1N(C1CCCCC1)C(=O)c1cc(OC)ccc12,1,1,2,-4,.,5
Cc1ccc(-n2c(C)cc(/C=C3/C(=O)NC(=O)N(Cc4ccco4)C3=O)c2C)cc1,-1,28*,3,10,41,16
CN1C(=O)C(c2ccc([N+](=O)[O-])cc2[N+](=O)[O-])C(=O)N(C)C1=O,0,-2,-1,21*,6,2
N#CC(C#N)=NNc1ccc(S(N)(=O)=O)cc1,-3,3,-6,-2,46,67*
COc1ccc(C(=O)C2CN(C)CC2c2ccc(Cl)cc2)cc1 (stereo unspecified),0,0,5,3,0,-10
O=C(c1cc([N+](=O)[O-])ccc1N1CCNCC1)N1CCOCC1,-2,-1,1,3,1,1
O=C1C(=O)c2ccccc2-c2ccccc21,-2,-54,11,-10,105*,6
Nc1c2c(nc3sc4c(c13)CCCC4)CCCC2,-1,2,9,29*,1,10
CC(NC(=O)OC1CC2CCC1(C)C2(C)C)P(=O)(Oc1ccccc1)Oc1ccccc1 (stereo unspecified),.,-3,1,1,.,.
SMILES,PG9 Ab binder,LEDGF integ inh,MBD2 inh,UHRF1 binding,DNMT1 block,rCAG RNA binder
CCOC(=O)[C@]12Cc3cc(OC)ccc3[C@H]1N(CC(=O)OC)C(=O)c1ccccc12,1,9,8,24*,.,-1
CCOC(=O)c1c(NS(=O)(=O)c2ccccc2)n(CCCOC)c2nc3ccccc3nc12,3,20*,8,13,38,27
O=C(NC(CCC(O)CO)P(=O)(Oc1ccccc1)Oc1ccccc1)OCc1ccccc1 (stereo unspecified),.,-1,0,-1,.,-3
CN1CCCC1C(O)(c1ccccc1)c1ccccc1 (stereo unspecified),3,1,1,2,7,-2
CC(Cc1ccccc1)NCc1ccccc1O (stereo unspecified),2,-4,3,35*,-1,-2
O=C(O)CC1OCC=C2CN3CCC45C6=CC(=O)C(=O)C([N+](=O)[O-])=C6NC4C1C2CC35 (stereo unspecified),.,.,.,.,58*,.
CCN(C(=O)COC(=O)c1cn(C)c2ccccc12)c1ccc(F)cc1,-1,7,6,22*,-2,-2
COC(=O)C1=C(c2ccccc2)C[C@@H]2CC[C@H]1N2C(=O)N1CCOCC1,1,-1,6,4,3,5
COc1cccc(C(=O)C2CN(C)CC2c2ccc(Cl)cc2)c1 (stereo unspecified),0,1,2,70*,-5,-7
O=C1CC=C2C3CC4N(CCC45c4cc(O)c(O)cc4N1C25)CC3=CCBr (stereo unspecified),5,62*,15*,31*,91*,15
Cc1ccc(CNCCc2ccccc2F)cc1,-2,2,10,25*,0,-1
C=Cc1cc(OC)c2c(c1)c(=O)oc1c2cc(OC)c2c(O)ccc(C3OC(C)C(O)C(C)(O)C3O)c21 (stereo unspecified),-2,10,31*,10,62*,20
C[N+]12CCC(CC1)C(C(O)(c1ccccc1)c1cccs1)C2 (stereo unspecified),-1,1,2,4,2,0
Cc1cc(/C=C2\C(=O)NC(=O)N(c3cccc(F)c3)C2=O)c(C)n1-c1ccc(C(=O)O)c(Cl)c1,2,12,7,9,60*,17
COc1ccc(/C=C2\C(=O)NC(=S)N(C)C2=O)cc1C,1,-6,6,15,94*,26
Cc1nc2c(=O)n(C)c(=O)nc-2n(C)n1,-2,-25,16*,7,128*,0
CCCC1=C(C(=O)OCC)C2(C(=O)Nc3ccccc32)C(C#N)=C(N)O1 (stereo unspecified),-3,1,5,3,1,-4
C=C1C(=O)C(C)=C2C(=O)N3Cc4[nH]c5ccccc5c4CC3(C(=O)OC)C12 (stereo unspecified),.,3,-6,-2,.,15
O=C1NC(=O)C(Cc2cccs2)C(=O)N1,-1,2,-2,-2,-5,2
COc1ccc(OC(=O)N(C)C[C@H]2OCc3cnnn3CCCC(=O)N([C@H](C)CO)C[C@H]2C)cc1,1,5,-8,-1,3,0
O=C(O)Cn1cc(C=C2C(=O)NC(=O)NC2=O)c2ccccc21,-2,-2,-3,-8,5,8
